For ten molecules, outcome and AC50 results are on record in PubChem BioAssay (EPA / NIEHS).

Records with an inconclusive call do not appear. Where a structure was tested more than once in an assay, its records may differ in their call. Activity calls are given as the source filed them. How the source made its calls, unless noted: active means hit-call score of the fitted dose curve at least 0.9, where 1 is the maximum; inactive means score below 0.9.

Experiment [1] addresses human RAR-related Orphan Receptor beta (RORb), RORB (gene 6096) (UniProt Q92753). Kind of experiment: ATG_RORb_TRANS: Attagene TRANS-FACTORIAL HepG2 Assay for human RAR-related Orphan Receptor beta (RORb) (AID 2283010; active means hit-call score of the fitted dose curve at least 0.9, where 1 is the maximum). In short, it runs like this:
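Multiplexed transcription-factor reporter assay: HepG2 cells transiently carrying NR-Gal4/GAL4-UAS constructs, 24 h treatment, mRNA quantified by RT-PCR plus capillary electrophoresis fluorescence; activity scored as induction over DMSO.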

The target of experiment [2] is human RAR-related Orphan Receptor gamma (RORg), RORC (gene 6097) (UniProt P51449). Nature of the experiment: ATG_RORg_TRANS: Attagene TRANS-FACTORIAL HepG2 Assay for human RAR-related Orphan Receptor gamma (RORg) (AID 2283011; active means hit-call score of the fitted dose curve at least 0.9, where 1 is the maximum). In short, it runs like this:
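First, HepG2 liver cells were transfected with GAL4-UAS-driven reporter constructs and the RORg-Gal4 fusion. Next, they were treated with chemical for 24 h. Finally, reporter mRNA was quantified by RT-PCR and capillary electrophoresis, with upward activity fitted against DMSO.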

For experiment [3], the target named is Retinoic acid receptor RXR-alpha (Homo sapiens) (UniProt P19793). Nature of the experiment: ATG_RXRa_TRANS: Attagene TRANS-FACTORIAL HepG2 Assay for human Retinoid X Receptor alpha (RXRa) (AID 2283012; active means hit-call score of the fitted dose curve at least 0.9, where 1 is the maximum). The essentials:
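Chimeric NR-GAL4 trans-activation in HepG2, 24 h treatment; reporter transcripts quantified by fluorescence on capillary electrophoresis, analysed for upward change from DMSO.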

Experiment [4] deals with human Retinoid X Receptor beta (RXRb), RXRB (gene 6257) (UniProt P28702). Nature of the experiment: ATG_RXRb_TRANS: Attagene TRANS-FACTORIAL HepG2 Assay for human Retinoid X Receptor beta (RXRb) (AID 2283013; active means hit-call score of the fitted dose curve at least 0.9, where 1 is the maximum). In short, it runs like this: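 After a 24 h incubation with test chemical, transfected HepG2 cells carrying NR-Gal4 fusions and GAL4-UAS reporter transcription units yield RNA whose reporter cDNA is FAM-labelled, HpaI-cut and sized by capillary electrophoresis; increases over DMSO are scored.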

Experiment [5] addresses human Thyroid Receptor alpha (THRa1), THRA (gene 7067) (UniProt P10827). Nature of the experiment: ATG_THRa1_TRANS: Attagene TRANS-FACTORIAL HepG2 Assay for human Thyroid Receptor alpha (THRa1) (AID 2283014; active means hit-call score of the fitted dose curve at least 0.9, where 1 is the maximum). The essentials:
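Reporter transcript induction, read by capillary electrophoresis of 6-FAM-labelled RT-PCR products, reflects activity of a transfected THRa1-Gal4 fusion in HepG2 liver cells. Cells were dosed for 24 h; activity was fitted in the positive direction against DMSO.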

For experiment [6], the target named is human Vitamin D Receptor (VDR), VDR (gene 7421) (UniProt P11473). Nature of the experiment: ATG_VDR_TRANS: Attagene TRANS-FACTORIAL HepG2 Assay for human Vitamin D Receptor (VDR) (AID 2283022; active means hit-call score of the fitted dose curve at least 0.9, where 1 is the maximum). The essentials:
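Steps: transfect HepG2 with GAL4-UAS-driven reporter constructs; dose compounds 24 h; isolate RNA, reverse-transcribe, PCR-amplify with 6-FAM-labelled primer extension and HpaI digestion; quantify fragments by capillary electrophoresis relative to DMSO.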

Read-out in experiment [7]: E-selectin (Homo sapiens) (UniProt P16581)
Kind of experiment: BSK_3C_Eselectin: BioMAP Diversity Plus: 3C Assay for Eselectin Biomarker Activity (AID 2283015).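 Further: cell surface E-selectin protein quantified by ELISA 24 h after dosing.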 The conditions noted are these: primary human endothelial cells (HUVEC); actives raise or lower the signal. The essentials:
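ELISA read-out of E-selectin on endothelial monolayers after 24 h chemical treatment. Human umbilical vein primary cells served as the system, with DMSO defining baseline activity for bidirectional fitting.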

Read-out in experiment [8]: Interleukin-1 alpha (IL1a), IL1A (gene 3552)
Nature of the experiment: BSK_BE3C_IL1a: BioMAP Diversity Plus: BE3C Assay for Interleukin-1 alpha (IL1a) Biomarker Activity (AID 2283016). The conditions noted are these: primary human bronchial epithelial cells; actives raise or lower the signal. The essentials:
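Measured in human lung primary bronchial epithelial cells: IL-1a by ELISA at 24 h after dosing, with bidirectional fitting against DMSO.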

Read-out in experiment [9]: Monocyte Chemoattractant Protein-1 (MCP1), CCL2 (gene 6347)
Nature of the experiment: BSK_3C_MCP1: BioMAP Diversity Plus: 3C Assay for Monocyte Chemoattractant Protein-1 (MCP1) Biomarker Activity (AID 2283017). The conditions noted are these: primary human endothelial cells (HUVEC); actives raise or lower the signal. The essentials: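 ELISA read-out of MCP-1 from human umbilical vein endothelial cell cultures harvested 24 h post-dosing. Gain or loss of signal was fitted relative to DMSO.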

Read-out in experiment [10]: Monocyte Chemoattractant Protein-1 (MCP1), CCL2 (gene 6347)
Kind of experiment: BSK_4H_MCP1: BioMAP Diversity Plus: 4H Assay for Monocyte Chemoattractant Protein-1 (MCP1) Biomarker Activity (AID 2283018). The conditions noted are these: primary human endothelial cells (HUVEC); actives raise or lower the signal. In short, it runs like this: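 Primary human umbilical vein endothelium is exposed to chemical for 24 h before MCP-1 is assayed by ELISA. Concentration-response fitted bidirectionally relative to DMSO.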

Read-out in experiment [11]: Human Leukocyte Antigen - DR isotype (HLADR), HLA-DRA (gene 3122)
Nature of the experiment: BSK_3C_HLADR: BioMAP Diversity Plus: 3C Assay for Human Leukocyte Antigen - DR isotype (HLADR) Biomarker Activity (AID 2283019). The conditions noted are these: primary human endothelial cells (HUVEC); actives raise or lower the signal. The essentials: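 ELISA readout of surface HLA-DR on human umbilical vein endothelium, taken 24 h after chemical treatment. Gain- and loss-of-signal were both fitted relative to DMSO.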

Read-out in experiment [12]: Interleukin-8 (IL8), CXCL8 (gene 3576)
Nature of the experiment: BSK_3C_IL8: BioMAP Diversity Plus: 3C Assay for Interleukin-8 (IL8) Biomarker Activity (AID 2283020). The conditions noted are these: primary human endothelial cells (HUVEC); actives raise or lower the signal. In short, it runs like this: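 Using DMSO-treated wells as the baseline, bidirectional curve fitting was applied to ELISA-measured IL-8 from human umbilical vein endothelial cultures sampled 24 h after compound addition.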

Read-out in experiment [13]: Monokine induced gamma interferon (MIG), CXCL9 (gene 4283)
Kind of experiment: BSK_3C_MIG: BioMAP Diversity Plus: 3C Assay for Monokine induced gamma interferon (MIG) Biomarker Activity (AID 2283021). The conditions noted are these: primary human endothelial cells (HUVEC); actives raise or lower the signal. In short, it runs like this: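 ELISA-measured MIG in dosed HUVEC 3C cultures at 24 h, analysed by bidirectional fitting with DMSO defining baseline activity.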

The nature of experiment [14]: BSK_3C_SRB: Viability Assessment in the BioMAP Diversity Plus: 3C Assay (AID 2283023).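 Further: fitted both ways against DMSO so a hit may be signal rise or drop.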 The conditions noted are these: primary human endothelial cells (HUVEC). The essentials:
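Absorbance at 560 nm of sulforhodamine B-stained (0.1%) total protein served as a cytotoxicity readout in human umbilical vein endothelial cells, 24 h after chemical treatment. Signal was fitted bidirectionally relative to DMSO.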

Read-out in experiment [15]: Matrix Metallopeptidase 1 (MMP1), MMP1 (gene 4312)
Nature of the experiment: BSK_BE3C_MMP1: BioMAP Diversity Plus: BE3C Assay for Matrix Metallopeptidase 1 (MMP1) Biomarker Activity (AID 2283024). To be noted: primary human bronchial epithelial cells; actives raise or lower the signal. The essentials: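 In this multiplexed primary-cell system, human bronchial epithelium received chemicals for 24 h before an ELISA for MMP1. Values reflect bidirectional fits normalised to the DMSO baseline.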

Experiment [16] in a line: BSK_3C_Vis: BioMAP Diversity Plus: 3C Assay for Morphology Visualization (AID 2283025).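 Further: fitted both ways so gain or loss versus DMSO counts.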 The conditions noted are these: primary human endothelial cells (HUVEC). In short, it runs like this: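 Light-microscopy morphology readout, 24 h exposure, human primary umbilical vein endothelium; analysed relative to DMSO with bidirectional fitting.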
Read-out in experiment [17]: Pselectin, SELP (gene 6403)
Nature of the experiment: BSK_4H_Pselectin: BioMAP Diversity Plus: 4H Assay for Pselectin Biomarker Activity (AID 2283026). To be noted: primary human endothelial cells (HUVEC); actives raise or lower the signal. In short, it runs like this: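 Bidirectional fits against DMSO gave the endpoint. Cells: primary human umbilical vein endothelium, chemical-treated for 24 h before ELISA detection of P-selectin.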

Experiment [18] can be described thus: BSK_4H_SRB: Viability Assessment in the BioMAP Diversity Plus: 4H Assay (AID 2283027).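 Further: cells exposed to compound for 24 h before staining.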 The conditions noted are these: primary human endothelial cells (HUVEC). The essentials:
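Cytotoxicity readout: sulforhodamine B (0.1%) staining of total protein after 10% TCA fixation, measured at 560 nm in human umbilical vein endothelium at 24 h. DMSO set the baseline; fitting was bidirectional.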

Read-out in experiment [19]: Thrombomodulin, THBD (gene 7056)
Kind of experiment: BSK_3C_Thrombomodulin: BioMAP Diversity Plus: 3C Assay for Thrombomodulin Biomarker Activity (AID 2283029). The conditions noted are these: primary human endothelial cells (HUVEC); actives raise or lower the signal. In short, it runs like this: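 In a multiplexed primary-cell system, human umbilical vein endothelium received chemical and was assayed 24 h later for thrombomodulin by ELISA. Parallel cultures were SRB-stained (0.1% SRB after 10% TCA fixation, read at 560 nm) to flag cytotoxicity.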

Experiment [20] in a line: BSK_BE3C_SRB: Viability Assessment in the BioMAP Diversity Plus: BE3C Assay (AID 2283028). The conditions noted are these: primary human bronchial epithelial cells. In short, it runs like this:
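Cells (human bronchial epithelial, primary) are treated with chemicals, and after 24 h the parallel cultures are fixed in 10% TCA. These are then stained with 0.1% SRB and read at 560 nm. Gain or loss of signal is fitted relative to DMSO.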

human Vitamin D Receptor (VDR), VDR (gene 7421), sequence (P11473 whole entry, looked up, the tested form may be a part): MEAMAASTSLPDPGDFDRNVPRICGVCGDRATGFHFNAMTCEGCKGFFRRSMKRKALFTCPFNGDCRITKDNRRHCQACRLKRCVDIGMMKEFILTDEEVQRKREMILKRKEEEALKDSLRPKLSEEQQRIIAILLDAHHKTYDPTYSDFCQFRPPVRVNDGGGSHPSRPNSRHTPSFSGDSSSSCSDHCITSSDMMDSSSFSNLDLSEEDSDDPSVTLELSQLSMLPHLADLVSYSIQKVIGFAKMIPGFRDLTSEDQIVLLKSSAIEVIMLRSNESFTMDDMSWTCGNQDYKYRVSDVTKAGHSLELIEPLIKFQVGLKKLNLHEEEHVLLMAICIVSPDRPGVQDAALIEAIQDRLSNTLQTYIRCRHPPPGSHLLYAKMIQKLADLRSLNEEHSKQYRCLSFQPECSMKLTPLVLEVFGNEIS
E-selectin (Homo sapiens), sequence (P16581 whole entry, looked up): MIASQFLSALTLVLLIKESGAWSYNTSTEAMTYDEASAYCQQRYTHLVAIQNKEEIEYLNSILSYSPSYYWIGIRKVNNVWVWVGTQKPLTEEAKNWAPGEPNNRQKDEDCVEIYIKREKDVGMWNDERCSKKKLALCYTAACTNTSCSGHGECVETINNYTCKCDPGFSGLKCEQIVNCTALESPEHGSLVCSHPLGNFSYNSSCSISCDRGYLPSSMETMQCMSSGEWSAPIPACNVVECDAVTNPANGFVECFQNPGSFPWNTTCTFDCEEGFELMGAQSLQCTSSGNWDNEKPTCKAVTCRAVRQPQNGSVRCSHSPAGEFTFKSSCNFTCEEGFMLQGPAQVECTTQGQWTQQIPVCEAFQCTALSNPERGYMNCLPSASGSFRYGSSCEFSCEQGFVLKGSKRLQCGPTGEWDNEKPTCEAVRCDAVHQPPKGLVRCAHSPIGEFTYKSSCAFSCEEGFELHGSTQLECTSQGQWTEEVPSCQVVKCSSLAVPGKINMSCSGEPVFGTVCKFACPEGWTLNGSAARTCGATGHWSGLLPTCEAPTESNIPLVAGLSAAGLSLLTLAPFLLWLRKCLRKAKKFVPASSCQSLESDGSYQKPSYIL
human RAR-related Orphan Receptor gamma (RORg), RORC (gene 6097), sequence (P51449 whole entry, looked up, the tested form may be a part): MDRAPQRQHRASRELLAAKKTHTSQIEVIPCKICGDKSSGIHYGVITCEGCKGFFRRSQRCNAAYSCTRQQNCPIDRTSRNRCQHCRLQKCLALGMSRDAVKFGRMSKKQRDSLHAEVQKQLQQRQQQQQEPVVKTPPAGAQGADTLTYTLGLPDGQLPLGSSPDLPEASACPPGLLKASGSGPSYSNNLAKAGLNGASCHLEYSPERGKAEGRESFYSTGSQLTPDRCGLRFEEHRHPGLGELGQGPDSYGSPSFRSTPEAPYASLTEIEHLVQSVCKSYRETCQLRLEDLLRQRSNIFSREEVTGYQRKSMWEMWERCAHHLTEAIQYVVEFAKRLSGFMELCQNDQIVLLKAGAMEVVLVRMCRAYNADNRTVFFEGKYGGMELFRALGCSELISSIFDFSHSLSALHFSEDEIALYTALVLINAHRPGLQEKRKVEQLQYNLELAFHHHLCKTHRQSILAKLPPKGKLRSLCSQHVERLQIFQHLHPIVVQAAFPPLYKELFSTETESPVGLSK
human Retinoid X Receptor beta (RXRb), RXRB (gene 6257), sequence (P28702 whole entry, looked up, the tested form may be a part): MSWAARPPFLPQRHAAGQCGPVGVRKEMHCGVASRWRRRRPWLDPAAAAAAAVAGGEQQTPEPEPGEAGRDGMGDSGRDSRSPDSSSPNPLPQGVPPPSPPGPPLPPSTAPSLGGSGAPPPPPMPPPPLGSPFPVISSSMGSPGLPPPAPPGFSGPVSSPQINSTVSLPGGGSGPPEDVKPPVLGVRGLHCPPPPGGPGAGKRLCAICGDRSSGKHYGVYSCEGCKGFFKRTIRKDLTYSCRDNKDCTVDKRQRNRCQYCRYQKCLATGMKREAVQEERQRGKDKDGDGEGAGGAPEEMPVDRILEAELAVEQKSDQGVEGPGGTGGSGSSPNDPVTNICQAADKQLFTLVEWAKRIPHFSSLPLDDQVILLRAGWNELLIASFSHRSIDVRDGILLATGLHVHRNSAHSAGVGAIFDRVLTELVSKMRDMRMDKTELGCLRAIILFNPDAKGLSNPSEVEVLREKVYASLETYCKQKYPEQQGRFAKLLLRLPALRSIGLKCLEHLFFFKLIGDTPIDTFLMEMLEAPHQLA
human RAR-related Orphan Receptor beta (RORb), RORB (gene 6096), sequence (Q92753 whole entry, looked up, the tested form may be a part): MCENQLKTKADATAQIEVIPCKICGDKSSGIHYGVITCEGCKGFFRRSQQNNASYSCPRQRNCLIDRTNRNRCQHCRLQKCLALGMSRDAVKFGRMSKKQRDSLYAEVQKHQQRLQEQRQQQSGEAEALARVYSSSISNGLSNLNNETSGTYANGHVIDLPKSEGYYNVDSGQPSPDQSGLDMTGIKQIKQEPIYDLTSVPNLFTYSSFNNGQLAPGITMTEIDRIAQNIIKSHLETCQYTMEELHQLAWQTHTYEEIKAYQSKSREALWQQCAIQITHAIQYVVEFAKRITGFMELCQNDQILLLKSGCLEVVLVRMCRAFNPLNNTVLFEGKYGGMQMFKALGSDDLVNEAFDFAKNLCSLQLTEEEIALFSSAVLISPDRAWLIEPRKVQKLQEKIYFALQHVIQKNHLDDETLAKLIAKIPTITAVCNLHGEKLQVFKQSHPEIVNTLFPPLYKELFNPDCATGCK
Retinoic acid receptor RXR-alpha (Homo sapiens), sequence (P19793 whole entry, looked up, the tested form may be a part): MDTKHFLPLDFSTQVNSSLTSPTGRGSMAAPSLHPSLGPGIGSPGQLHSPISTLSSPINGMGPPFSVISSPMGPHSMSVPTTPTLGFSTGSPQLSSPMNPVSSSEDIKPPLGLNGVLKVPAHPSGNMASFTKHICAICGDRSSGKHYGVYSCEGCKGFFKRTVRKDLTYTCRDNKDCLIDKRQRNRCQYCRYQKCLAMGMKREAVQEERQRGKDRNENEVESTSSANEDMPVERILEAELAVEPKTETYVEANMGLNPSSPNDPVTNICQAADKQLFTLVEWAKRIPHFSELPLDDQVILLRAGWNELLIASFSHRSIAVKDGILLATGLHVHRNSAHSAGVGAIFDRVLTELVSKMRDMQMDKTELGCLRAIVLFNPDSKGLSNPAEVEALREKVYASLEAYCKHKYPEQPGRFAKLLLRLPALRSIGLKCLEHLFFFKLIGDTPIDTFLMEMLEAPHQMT
human Thyroid Receptor alpha (THRa1), THRA (gene 7067), sequence (P10827 whole entry, looked up, the tested form may be a part): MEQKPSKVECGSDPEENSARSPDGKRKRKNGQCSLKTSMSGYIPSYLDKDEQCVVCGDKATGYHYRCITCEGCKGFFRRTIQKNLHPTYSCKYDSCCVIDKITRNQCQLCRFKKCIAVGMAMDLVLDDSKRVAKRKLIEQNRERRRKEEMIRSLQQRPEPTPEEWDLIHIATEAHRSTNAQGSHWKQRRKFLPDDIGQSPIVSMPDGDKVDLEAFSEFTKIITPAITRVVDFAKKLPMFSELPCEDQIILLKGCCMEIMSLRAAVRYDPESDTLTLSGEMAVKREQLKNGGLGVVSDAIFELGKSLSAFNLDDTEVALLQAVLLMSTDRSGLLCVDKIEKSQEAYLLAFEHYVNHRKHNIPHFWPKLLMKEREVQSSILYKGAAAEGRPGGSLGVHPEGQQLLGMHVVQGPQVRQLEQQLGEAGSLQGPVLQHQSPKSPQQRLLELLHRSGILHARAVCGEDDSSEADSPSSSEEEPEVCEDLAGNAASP

Consider `Nc1cc(Cl)c(N)c(Cl)c1`, for which the molecule was called inactive in [1], in experiment [2], in [3], in experiment [4], in experiment [5] and in experiment [6].

With `OC[C@@H](O)[C@@H](O)[C@H](O)[C@@H](O)CO`, the call in experiment [2], in [3], in [4] and in experiment [6] was inactive. Further, the AC50 – broadly, the concentration at which the activity in the assay is half-maximal – in experiment [4] was 35.1 µM (active).

As to `Nc1ccc([N+](=O)[O-])cc1O`, the outcome in experiment [1], in experiment [3], in experiment [4], in experiment [5], in experiment [7] and in experiment [8] was inactive. For the same molecule, the result in [9], in [10], in experiment [11], in experiment [12], in [13] and in [6] was inactive. For the same molecule, the result in experiment [14], in experiment [15], in experiment [16], in experiment [17], in [18] and in [19] was inactive.

Turning to `O=S(=O)(O)c1ccc2ccccc2c1`, the call in experiment [1], in experiment [3], in [5] and in experiment [6] was inactive.

As for `FC(F)(F)C(F)(F)C(F)(F)C(F)(F)CCI`, the molecule was classed as inactive in [1], in experiment [3], in [7], in experiment [8], in [9] and in [10]. Further, the outcome in experiment [11], in [13], in [6], in experiment [14], in [15] and in [17] was inactive. For the same molecule, the result in experiment [18], in experiment [20] and in experiment [19] was inactive. Moreover, the AC50 is 123 µM (active) in [4] and 30 µM (active) in experiment [15].

As for `CCCCC(CC)COP(=O)(O)OCC(CC)CCCC` (configuration not stated), the result in [1], in [7], in experiment [8], in [9], in experiment [10] and in [11] was inactive. Also, the result in experiment [13], in experiment [6], in experiment [14], in experiment [15], in experiment [17] and in experiment [18] was inactive. In addition, the result in experiment [19] was inactive. Further, the AC50 in experiment [14] was 27.7 µM (active).

`CCO[Si](CCC(F)(F)C(F)(F)C(F)(F)C(F)(F)C(F)(F)C(F)(F)F)(OCC)OCC`: the molecule was classed as inactive in experiment [2], in [3], in experiment [4], in [5], in [7] and in [8]. In addition, the outcome in [9], in [10], in experiment [11], in experiment [12], in [13] and in experiment [6] was inactive. Also, the result in experiment [14], in experiment [15], in experiment [17], in [18] and in experiment [19] was inactive. Moreover, the concentration at half-maximal activity (AC50) in [19] was 0.638 µM (active).

On to `O=C(C=Cc1ccccc1)OCC=Cc1ccccc1`, for which the call in experiment [1], in [3], in [5] and in [6] was inactive.

Turning to `CCCCCCS`, the molecule was classed as inactive in experiment [2], in [3] and in [6]. Also, the AC50 in experiment [4] is 100 µM (active).

Consider `O=C(O)C(F)(F)C(F)(F)F`, for which the call in experiment [1], in experiment [3], in experiment [5], in [7], in experiment [8] and in experiment [9] was inactive. The result in [10], in [11], in experiment [12], in [13], in experiment [6] and in experiment [14] was inactive. Besides, the outcome in experiment [15], in [17], in [18] and in experiment [19] was inactive. Further, in [9], the AC50 is 23 µM (active).
